Source: PubChem BioAssay
CRE-bla Fsk: CRE-bla signaling modulation under forskolin stimulation | Potency, µM (highest dose often 38.2 µM), without a hit: at the highest dose activity change, negative = inhibition, actives largely listed as activators | AID 662 | CHO CRE-bla reporter (cAMP response element driving beta-lactamase), forskolin EC10, beta-lactamase ratio | 71,000 tested, 2.5% active; active = well fitted activation curve with a large enough effect in the signal ratio, with a control signal flat, not every such curve was filed as active; inconclusive = small, poorly fitted or top-dose-only effect, or effect the other way, or a change in a side signal; the % refers to the signal ratio; note: % of control where 0% means no effect
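Modulation of forskolin signalling: compounds in titration series added with EC10 NKH 477 to CHO cells carrying a CRE-driven beta-lactamase reporter, 3 h, 37C. CCF4 FRET ratio (460/530 nm, ex 405 nm) gives %activity and AC50.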
ERK AVP inh: inhibitors of vasopressin-stimulated ERK signaling pathway; HEK293-V1b, vasopressin-stimulated pERK AlphaScreen; Potency, µM (titrated, usually from 57.5 µM), for the others: at the top dose activity, negative = inhibition, actives largely listed as inhibitors; 72,000 tested, 0.99% active; note: % is set by controls: 0 for no effect and ±100 for the full control effect; nearly all actives have a fitted effect of over 55% in size
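HEK293 cells stably expressing V1b receptor, seeded overnight in 1% FBS, were treated with compounds for 30 min at 37C, then stimulated 5 min with 25 nM vasopressin; phospho-ERK read by AlphaScreen SureFire after lysis.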
TSHR agonist: TSH receptor (human) agonism; P16473; HEK293-CNG-TSHR cells (CNG channel as cAMP sensor), membrane potential dye, cAMP; Potency, µM (series often up to 57.1 µM), for inactives: at the top dose activation, hits mostly activators; 73,000 tested, 0.48% active; AID 926; active = well fitted activation curve with a large enough effect in the main read-out, with a control signal flat, not every such curve was filed as active; inconclusive = small, poorly fitted or top-dose-only effect, or a change in a side signal; inactive = no such curve, though single readings can be large or run the other way; % of control where 0% means no effect;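 note: the control signal comes from parental cells without the receptor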
Target sequence (P16473 whole entry, looked up): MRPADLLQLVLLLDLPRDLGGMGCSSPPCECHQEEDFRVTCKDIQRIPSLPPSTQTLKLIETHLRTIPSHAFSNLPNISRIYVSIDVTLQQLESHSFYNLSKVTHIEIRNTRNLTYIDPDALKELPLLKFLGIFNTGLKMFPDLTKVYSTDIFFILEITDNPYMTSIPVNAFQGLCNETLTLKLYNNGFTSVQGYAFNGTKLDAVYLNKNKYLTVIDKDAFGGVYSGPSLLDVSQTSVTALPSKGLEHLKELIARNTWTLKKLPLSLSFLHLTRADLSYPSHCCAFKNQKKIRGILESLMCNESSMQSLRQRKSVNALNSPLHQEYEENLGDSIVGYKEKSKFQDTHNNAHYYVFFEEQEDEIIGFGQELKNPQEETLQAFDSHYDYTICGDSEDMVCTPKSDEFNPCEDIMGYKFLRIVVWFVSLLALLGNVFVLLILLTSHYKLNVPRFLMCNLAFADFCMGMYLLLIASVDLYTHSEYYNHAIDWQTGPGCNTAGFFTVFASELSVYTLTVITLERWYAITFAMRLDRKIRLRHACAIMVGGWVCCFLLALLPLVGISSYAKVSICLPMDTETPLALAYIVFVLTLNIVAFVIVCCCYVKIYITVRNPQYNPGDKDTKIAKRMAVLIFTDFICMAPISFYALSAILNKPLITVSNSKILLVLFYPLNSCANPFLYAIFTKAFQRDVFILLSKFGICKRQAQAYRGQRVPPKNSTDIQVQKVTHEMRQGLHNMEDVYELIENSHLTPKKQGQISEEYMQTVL
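cAMP rise detected as CNG-channel membrane depolarization by fluorescent dye (emission 590 nm), 30 min after compound, following 60 min dye loading containing 100 uM RO 20-1724 at room temperature. Cells: TSHR/CNG HEK 293, with parental CNG HEK 293 as control.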
IkB sig inh: inhibitors of IkB signaling in ABC-DLBCL cells | ABC-DLBCL IkBa-CBG/CBR dual luciferase ratio, 4 h; response scale: scaled: untreated 0%, proteasome inhibitor 100% | Potency, µM (titrated, usually from 57.1 µM), for inactives: top-dose IkBa stabilization activation | 110,000 tested, 0.04% active | AID 445; active = well fitted curve in the direction sought with a large enough effect in the signal ratio, not every such curve was filed as active; inconclusive = small, poorly fitted or top-dose-only effect, or a change in a side signal; the % refers to the signal ratio;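 note: the direction sought is a rising ratio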
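Luminescence ratio of IκBα-fused green versus native red beetle luciferase in OCI-Ly3 cells, 4 h post-doxycycline with compound; red signal alone, scaled from basal (0%) to zero light (-100%), flagged nonspecific or cytotoxic effects.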
HEK293 cAMP ctrl: raises cAMP in parental HEK293 cells, TSHR agonist counter-screen; Potency, µM (doses to about 57.1 µM), without a hit: at the highest dose activation, usual class: activators; 73,000 tested, 2.5% active; parental HEK293 CNG cAMP sensor, membrane potential fluorescence; AID 938; note: % of control where 0% means no effect; nearly all actives have a fitted effect of over 55% in size
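Parental HEK 293 cells stably expressing a cAMP-gated CNG channel were loaded with membrane potential dye containing 100 uM RO 20-1724 for 60 min. Compound added for 30 min; depolarization read as fluorescence intensity at 590 nm.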
Starred values were filed as active, the others as inactive; ? = inconclusive; / = no result shown; [ ] = another dose, or the depositor's remark. A selection: hits, their analogues and other compounds. The true share with any hit is near 3.6%. Unless noted, calls come from the whole dose curve; as a rule, active = well fitted curve in the direction sought with a large enough effect; inconclusive = small, poorly fitted or top-dose-only effect, or another doubt; inactive = no such curve, though single readings can be large; an effect the other way counts as inactive or inconclusive. Potency is the fitted concentration of half-maximal effect.

SMILES	CRE-bla Fsk	ERK AVP inh	TSHR agonist	IkB sig inh	HEK293 cAMP ctrl
CCNc1nc(N)c(C(=O)c2ccc(Cl)s2)s1	?	3.2µM*	-26%	-8%	-9%
Cc1ccccc1Cc1c(C)nc2c(C(=O)N3CCN(Cc4ccc5c(c4)OCO5)CC3)cnn2c1C	2%	-14%	?	0%	20µM*
CN1Cc2sc(N)c(C#N)c2CC1(C)C	10µM*	-27%	-2%	0%	3%
C=COCC1CN2C(CCC(C)C2c2ccc(Br)cc2)C(=O)O1 (stereo unspecified)	/	11%[11.5 µM]	?	/	?
CN1CCc2c(sc3c2C(=O)NC(c2cccs2)N3)C1 (stereo unspecified)	13µM*	-22%	-1%	2%	1%
Cc1ccccc1N(CC(=O)NC1CCCC1)C(=O)CS(=O)CC(=O)Nc1ccc2c(c1)OCO2 (stereo unspecified)	-16%	-24%	-4%	2%	1%
Brc1c(CSc2nnc(-c3ccco3)o2)nc2ccccn12	3.2µM*	1%	3%	-3%	17%
CCOC(=O)Nc1sc(C(=O)N(CC)CC)c(C)c1C(=O)OCC	4µM*	-22%	/	4%	16%
Cc1nc2c(C(=O)N3CCCCC3)cnn2c(C)c1Cc1ccccc1F	17%	2%	?	0%	?
COc1ccccc1-c1nc(C#N)c(NCc2ccc(F)cc2)o1	13µM*	-20%	9%	-1%	-2%
Cc1cc(C)n2cc(CSc3nc4cc(Cl)ccc4o3)nc2n1	?	-11%	16%	0%	12%
Cc1ccc(-c2nn(C)c(=O)c3ccccc23)cc1CO	?	-18%	-19%	2%	2%
CCOC(=O)c1cc(NC(=O)NCc2ccco2)c(C)nc1C	?	-10%	10µM*	-1%	-7%[2.29 µM]
N#CC(C#N)=c1ccc2c(c1)N1C3=C(CCCC3)CC3CCCCC31N=2 (stereo unspecified)	11%	2.5µM*	?	-3%	-87%
CCc1ccc(N2CC(C(=O)OCC(=O)Nc3cc(C)on3)CC2=O)cc1 (stereo unspecified)	-14%	11%	6%	0%	7%
CCOC(=O)c1cn(-c2ccccc2)nc1-c1cccnc1	/	/	6%	/	-2%[11.4 µM]
Cc1cc(C)cc(OCc2nnc(SCC(=O)c3ccccc3)o2)c1	-2%	-4%	?	?	?
COc1cccc(C(=O)N2CCN(S(=O)(=O)Cc3ccccc3)CC2)c1	-6%	-28%	-5%	0%	4%
Cn1c(=O)[nH]c(=O)c2c1nc(N1CCCCC1)n2CCCSc1nc2ccccc2s1	2.5µM*	?	/	0%	13%
Clc1ccc(-c2nnc3sc(-c4ccco4)nn23)c(Cl)c1	?	3%	0%	4%	4%
CCNc1ncc2nc(C)c(=O)n(CCc3ccccc3)c2n1	2µM*	8%	5%	-2%[11.4 µM]	24%
CCN(CC)C(=O)Oc1ccc2c(=O)c(-c3ccc(OC)cc3)c(C)oc2c1	-1%	32µM*	30%	?	23%
O=C1COc2ccc(C(=O)CSc3nnc(-c4cccs4)n3Cc3ccccc3)cc2N1	-4%	-12%	/	?	23%
COC(=O)[C@@]1(Cc2ccc(F)cc2)[C@H]2c3cc(C(=O)N(C)C)n(C)c3C[C@H]2CN1C(=O)c1ccccc1	-20%	1%	?	/	?
c1csc(CNc2nc(-c3ccoc3)nc3ccccc23)c1	-9%	-21%	30%	1%[11.4 µM]	10%
SMILES	CRE-bla Fsk	ERK AVP inh	TSHR agonist	IkB sig inh	HEK293 cAMP ctrl
COc1ccc(Oc2ncc3nc(-c4ccc(OC)cc4)c(=O)n(Cc4cccs4)c3n2)cc1	?	-5%	?	2%[11.4 µM]	?
COc1ccccc1N1C(=O)N(C(C)=O)C2C1Nc1ccccc1N2C (stereo unspecified)	19%	25µM*	-1%	24%	16%
COc1ccc(-c2nc3cnc(OCc4ccccc4)nc3n(CCC#N)c2=O)cc1	?	8%	?	-1%[11.4 µM]	?
COc1ncc2nc(-c3ccccc3)c(=O)n(Cc3cccs3)c2n1	13µM*	7%	9%	-1%[11.4 µM]	26%
COc1ccc(OC)c(C(c2nnnn2CCC(C)C)N2CCN(C(=O)c3ccco3)CC2)c1 (stereo unspecified)	-16%	21%	?	1%	16µM*
N#Cc1nc(COc2ccc(F)cc2)oc1N1CCC(Cc2ccccc2)CC1	?	17%	?	3%	4µM*
Brc1ccc(C2=Nn3c(nnc3-c3n[nH]c4c3CCC4)SC2)cc1	5µM*	-7%	?	3%	13µM*
CCOC(=O)/C=C1\NC(C)(C)Cc2cc(OC)c(O)cc21	?	-6%	3%	1%	1%
CCNc1ncc2nc(C)c(=O)n(-c3ccc(OC)cc3)c2n1	?	?	7%	1%[11.4 µM]	5%
NC(=O)c1cc2ccc(O)cc2oc1=Nc1ccccc1	?	7.9µM*	-21%	?	-3%
O=C(Nc1ccc2c(c1)OCO2)c1cccc2c1C(=O)N(C1CCCCC1)C2	-9%	40%	3.2µM*	-2%	19%
Cn1c(C(=O)N2CCCC(C(=O)NCCCSC3CCCCC3)C2)cc2sccc21 (stereo unspecified)	-9%	16µM*	?	?	?
CCOC(=O)C1CCN(c2ncnc3c2oc2ccc(Cl)cc23)CC1	?	-9%	?	-2%	25µM*
CCOc1ccc2nc(N3CCC(C(=O)N4CCN(c5ncccn5)CC4)CC3)sc2c1	2%	?	-9%	10%	12%
CSc1nc(-c2ccco2)cc(-c2ccccc2)c1C#N	?	18%	?	3%	?
O=c1cc(-c2ccccc2O)oc2cc(O)ccc12	/	11%	/	/	/
CCn1c(SCc2ccc(OC)cc2)nnc1-c1ccncc1	?	-14%	?	?	25µM*
COC(=O)[C@@]1(Cc2ccc(OC)cc2)[C@H]2c3cc(C(=O)N4CCCC4)n(Cc4ccc(Cl)c(C(F)(F)F)c4)c3C[C@H]2CN1C(=O)c1ccccc1	1%	14%	?	/	?
c1ccc2c(c1)Cc1cc3ccccc3nc1-2	?	13µM*	?	/	20µM*
Nc1nonc1-c1nc2ccccc2n1Cc1ccc(Br)cc1	/	/	/	0%	/
CC(=O)Nc1ccc(NC(=O)c2c(-c3ccccc3)noc2C)cc1	/	/	/	1%	/
CCCCc1ccc(C(=O)NC(C(=O)O)C(C)C)cc1 (stereo unspecified)	-13%	-10%	-1%	0%	1%
Cc1ccc(C)c2[nH]c(=O)c(CN(Cc3ccco3)C(=O)Nc3ccccc3)cc12	?	?	?	?	20µM*
O=C(Nc1ccccc1)NC1(C(=O)NCc2ccc3c(c2)OCO3)CCCCC1	-11%	-3%	17%	1%	6%
CCOC(=O)c1ccccc1NC(=O)CSc1nc2ccccc2o1	?	-10%	?	-2%	25µM*
O=C(c1ccc2c(c1)N(Cc1cccc(Cl)c1)C(=O)c1ccccc1S2(=O)=O)N1CCCC1	/	/	/	-1%	/
